MARV entry inh: blocks Marburg virus binding or cell entry; Marburg virus pseudotype entry/binding inhibition, cell-based; Potency, µM (highest dose often 49.2 µM), actives largely listed as inhibitors; 18,000 tested, 6.5% active; AID 720532
Lassa entry: blocks Lassa virus binding or cell entry. Lassa virus pseudotyped entry inhibition, cell-based qHTS. Potency, µM (highest dose often 49.2 µM), usual class: inhibitors. 18,000 tested, 4.1% active
Each line names hits and unclear results; the compound was inactive in the other large screens; ! = repeats disagree. An excerpt weighted towards active compounds, which were near 8% of everything screened. The call rests on the fitted dose curve; tested in HEK293 cells.

Cc1c2ccncc2c(C)c2c1[nH]c1ccccc12	MARV entry inh 4.47µM
CC(C)(C)c1cc(C=C(C#N)C#N)cc(C(C)(C)C)c1O	MARV entry inh 2.8µM, Lassa entry 25µM
COC(=O)[C@@H]1CC23C(=NC(c4ccc([N+](=O)[O-])cc4)=C(C(F)(F)F)[C@@H]2N(C)c2ccccc23)N1C(C)=O (stereo not given in full)	none
Cc1ccc(S(=O)(=O)N2CCC(=O)N([C@H](COCc3cccc(C(F)(F)F)c3)C(C)C)CC2)cc1	MARV entry inh inconclusive
COC(=O)C1=CO[C@@H](C)[C@@H]2CN3CCc4c([nH]c5cc(OC)ccc45)[C@@H]3C[C@H]12	none
COc1cc2c(cc1OC)[C@H](C)N(CC1C(=O)O[C@@H]3C[C@@]4(C)CCC[C@H](C)[C@@]45OC5[C@H]13)CC2 (stereo not given in full)	MARV entry inh 13µM
CC(C)[C@@H]1NC(=O)[C@@H](Cc2ccccc2)NC(=O)[C@H](CC(=O)O)NC(=O)CNC(=O)[C@H](CCCN=C(N)N)NC1=O	none
CC=C(C)[C@H](O)C[Si](C)(C)c1ccccc1	none
Cc1nnc(-c2ccc(C)c(-c3ccc(C(=O)Nc4cccc(C#N)c4)cc3)c2)o1	none (no result: Lassa entry)
COc1ccc(CN(C2CCCC2)S(=O)(=O)c2ccccc2Br)cc1	MARV entry inh inconclusive
O=C1[C@H]2[C@@H]3[C@@H](O)[C@H](O)CC(=NOCc4ccccc4)[C@@H]3CC[C@H]2C(=O)N1Cc1ccc2c(c1)OCO2	none
COC(=O)c1ccc(CN2C(=O)[C@]3(O[C@H](C)CC4=CCCC43)c3c(Br)cccc32)cc1 (stereo not given in full)	none
NCCc1cnc[nH]1	none
O=C(Nc1ccccc1)OCC(CN1CCCCC1)OC(=O)Nc1ccccc1 (stereo not given)	MARV entry inh 13µM
OC(c1ccccc1)(c1ccccc1)C1CCNCC1	none
CC(C)CON=C1C[C@@H](O)[C@@H](O)[C@@H]2[C@H]3C(=O)N(C4CCCCC4)C(=O)[C@@H]3CC[C@@H]12	none (no result: Lassa entry)
CN1CCN(C(c2ccccc2)c2ccccc2)CC1	MARV entry inh 11.2µM!, Lassa entry 11.2µM!
CCCCCC(=O)N1C[C@H](O)[C@@H](n2cc(-c3ccc(F)cc3)nn2)C[C@H]1c1ccccc1	none
O[C@H](CCCN1CCN(c2ncc(F)cn2)CC1)c1ccc(F)cc1	none
CCN1C(=O)[C@@H]2[C@H]3[C@H](O)[C@H](O)CC(=NO[C@@H](C)c4cc(-c5c(C)cc(C)cc5C)no4)[C@@H]3CC[C@H]2C1=O	none
CCOC(=O)OC[C@H]1O[C@H](C#Cc2ccc(F)cc2F)C=C[C@H]1OC(=O)OCC	none
CN[C@@H]1CCc2[nH]c3ccc(C(N)=O)cc3c2C1	none
C=CC[C@@](C(C)=O)(C(=O)OC)[C@@H](NC(=O)OC)c1ccccc1	none
Cc1ccsc1C(=CCCN1CCC[C@@H](C(=O)O)C1)c1sccc1C	none
O=C(OCc1cn([C@H]2CN(C(=O)C3CCCCC3)[C@@H](c3ccccc3)C[C@H]2O)nn1)c1ccccc1	MARV entry inh inconclusive
Nc1ncnc2c1nc(Br)n2C1OC(CO)C(O)C1O (stereo not given)	Lassa entry inconclusive
CC(C)n1cnc2c(NCc3ccccc3)nc(NCCO)nc21	none
COc1cc(C(NC(=O)C(F)(F)F)c2cc3ccccc3o2)cc(OC)c1OC (stereo not given)	none (no result: Lassa entry)
CC(C)CC(NC(=O)CN)C(=O)NC(Cc1ccccc1)C(=O)O (stereo not given)	none
COC1(CS(=O)c2ccccc2)CCN(CCc2c[nH]c3ccc(F)cc23)CC1 (stereo not given)	MARV entry inh 15.8µM
COc1ccccc1C1CN(Cc2c(O)cccc2OC)Cc2ccccc2O1 (stereo not given)	none
c1ccc(-c2csc(-c3nc4ccccc4[nH]3)n2)cc1	Lassa entry inconclusive
O=c1c(O)c(-c2ccccc2)oc2cc(O)cc(O)c12	none
CC(C)C[C@H](NC(=O)[C@H](CCc1ccccc1)NC(=O)CN1CCOCC1)C(=O)N[C@@H](Cc1ccccc1)C(=O)N[C@@H](CC(C)C)C(=O)[C@@]1(C)CO1	MARV entry inh inconclusive, Lassa entry 11µM
CN(C)CC/C=C1\c2ccccc2COc2ccccc21	MARV entry inh 10µM
Nc1nc2c(ncn2C2OC(COC(=O)c3ccccc3)C(OC(=O)c3ccccc3)C2OC(=O)c2ccccc2)c(=O)[nH]1 (stereo not given)	Lassa entry 11.2µM
CCOC(=O)CN1C(=O)NC(c2cccc(C(F)(F)F)c2)C(C(C)=O)=C1C (stereo not given)	none
COC(=O)C1=C(C(=O)OC)[C@@H]2N(C)c3ccccc3[C@@]23C[C@@H](C(=O)OC)N(C(=O)NC(C)(C)C)C3=N1	none (no result: Lassa entry)
O=C(Cn1cc(COc2ccc(-c3ccc(Br)cc3)cc2)nn1)c1ccc(O)cc1	none (no result: Lassa entry)
COC(=O)C1(C(=O)OC)CC=CCc2ccccc2[C@H]1C[N+](=O)[O-]	none
COC1C=CC23c4cc5c(cc4CN(CC2O)C3C1)OCO5 (stereo not given)	MARV entry inh 2.2µM, Lassa entry 7.1µM
O=C(Nc1ccc(Cl)cc1)Nc1ccc(Cl)c(Cl)c1	MARV entry inh 14.1µM, Lassa entry 12.6µM
COC(=O)C1=C(C)N(CC#C[Si](C)(C)C)C(=O)N(C(C)=O)C1c1ccccc1 (stereo not given)	none
C[C@@H]1O[C@H](O[C@@H]2[C@H](C)O[C@H](O[C@@H]3[C@H](C)O[C@H](O[C@H]4CC[C@]5(C)[C@@H](CC[C@@H]6[C@H]5C[C@@H](O)[C@]5(C)[C@@H](C7=CC(=O)OC7)CC[C@]65O)C4)C[C@@H]3O)C[C@@H]2O)C[C@H](O)[C@@H]1O	MARV entry inh 0.89µM, Lassa entry 0.13µM
COc1cc(OC)c2c(-c3ccccc3)cc(=O)oc2c1C(CCN1CCOCC1)c1ccc2c(c1)OCO2 (stereo not given)	MARV entry inh 10µM, Lassa entry inconclusive
CCCC(C)(C)C(=O)Nc1ccc(Cl)cc1	none
C#CCCCON=C1C[C@@H](O)[C@H](O)[C@H]2[C@@H]3C(=O)N(C4CCCCC4)C(=O)[C@@H]3CC[C@H]12	MARV entry inh inconclusive
CO[C@H]1C[C@@H]2CC[C@@H](C)[C@@](O)(O2)C(=O)C(=O)N2CCCC[C@H]2C(=O)OC([C@H](C)C[C@@H]2CC[C@@H](O)[C@H](OC)C2)CC(=O)[C@H](C)/C=C(\C)[C@@H](O)[C@@H](OC)C(=O)[C@H](C)C[C@H](C)/C=C/C=C/C=C/1C (stereo not given in full)	MARV entry inh 35.5µM!, Lassa entry 28.2µM!
C1CCC(C(C[C@@H]2CCCCN2)C2CCCCC2)CC1	MARV entry inh 7.9µM
O[C@H]1C[C@H](c2ccccc2)N(CC2CCCCC2)C[C@H]1n1cc(C2CC2)nn1	none
CCNC(=O)[C@@H]1CCCN1C(=O)[C@H](CCCN=C(N)N)NC(=O)[C@H](CC(C)C)NC(=O)[C@@H](Cc1c[nH]c2ccccc12)NC(=O)[C@H](Cc1ccc(O)cc1)NC(=O)[C@H](CO)NC(=O)[C@H](Cc1c[nH]c2ccccc12)NC(=O)[C@H](Cc1cnc[nH]1)NC(=O)[C@@H]1CCC(=O)N1	MARV entry inh inconclusive, Lassa entry 3.2µM
Nc1ccc(O)c(C(=O)O)c1	MARV entry inh inconclusive
C1CCC(NC(=NC2C3CC4CC(C3)CC2C4)N2CCOCC2)CC1 (stereo not given)	MARV entry inh 14µM, Lassa entry inconclusive

High-throughput results from PubChem BioAssay.
